FMDV antiviral: antivirals against foot and mouth disease virus; AID 1159524; FMDV antiviral cell-based qHTS; 1.2% of 410,000 active; Potency, µM (titrated, usually from 57.9 µM), for the others: at the highest dose activity change, negative = inhibition, hits mostly inhibitors; calls by dose curve; tested in HEK293T cells; note: read-out not given here; potency is the fitted concentration of half-maximal effect; nearly all actives have a fitted effect of over 45% in size
Vaccinia Venus: inhibitors of vaccinia virus (Venus reporter); Vaccinia virus Venus reporter expression, fluorescence; Potency, µM (titrated, usually from 36.5 µM), inactives show top-dose activity change, negative = inhibition, actives largely listed as inhibitors; 0.46% of 330,000 active; calls by dose curve; tested in A549 cells; note: potency is the fitted concentration of half-maximal effect; nearly all actives have a fitted effect of over 30% in size
HCMV antiviral: blocks human cytomegalovirus replication; activity change, negative = inhibition, % at 57.5 µM; HFF cells, HCMV-luciferase reporter, 72 h; active compounds read low; 4.5% of 410,000 active; in the data active = activity change below about -60%; inconclusive = no clear call, values can overlap the other calls; inactive = above about -39%
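Two compound doses tested in HFFs infected with HCMV-luciferase, MOI 1 PFU/cell, 72 h at 37C. Lysate luminescence read with OneGlo; data normalized against buffer-only and 10uM Salinomycin inhibitor controls.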
Lassa entry inh: blocks Lassa virus binding to or entry into cells; Lassa virus pseudotype entry inhibition, cell reporter; Potency, µM (highest dose often 37.9 µM), inactives show top-dose activity change, negative = inhibition, most hits filed as inhibitors; 1.2% of 300,000 active; AID 540256; calls by dose curve; tested in HEK293 cells; note: potency is the fitted concentration of half-maximal effect; nearly all actives have a fitted effect of over 50% in size
VACV mCherry inh: vaccinia inhibition (mCherry reporter); Vaccinia virus mCherry reporter infection, fluorescence; Potency, µM (titrated, usually from 36.5 µM), inactives show at the highest dose activity change, negative = inhibition, usual class: inhibitors; 0.63% of 310,000 active; AID 720579; calls by dose curve; tested in A549 cells; note: potency is the fitted concentration of half-maximal effect; nearly all actives have a fitted effect of over 35% in size
MARV entry inh: blocks Marburg virus binding to or entry into cells. Potency, µM (series often up to 37.8 µM), without a hit: top-dose activity change, negative = inhibition, actives largely listed as inhibitors. Marburg virus pseudotyped entry inhibition, cell reporter. AID 540276. 1.8% of 300,000 active; calls by dose curve; tested in HEK293 cells; note: potency is the fitted concentration of half-maximal effect
Starred values were filed as active, the others as inactive; i = inactive; ? = inconclusive; . = no result given; + = active, no number; ! = not confirmed by another sample; [ ] = dose if it differs, or a comment. Rows were chosen to be rich in hits. Some 6.5% of all compounds tested hit in one or more screens of this group. % is set by controls: 0 for no effect and ±100 for the full control effect.

SMILES	FMDV antiviral	Vaccinia Venus	HCMV antiviral	Lassa entry inh	VACV mCherry inh	MARV entry inh
COc1cc2sc(-c3ccccc3OC)c(-c3ccc(OCCN4CCCCC4)cc3)c2cc1OC	?	?	-18.2	.	-22.2%	.
Cc1nc2ccccc2cc1OCc1ccccc1	-28.3%	.	-93.1*	-20.6%	.	-9.7%
CCCCOc1ccc(N2C(=O)C(C)CNC2=S)cc1 (stereo not drawn)	2.8%	2.3%	-99.4*	0.0%[46.1 µM]	-11.6%	-1.5%
O=C(OCc1ccccc1)c1ccc(NCc2cc(O)ccc2O)cc1	10µM*	?	-86.8*	2.51µM*	10µM*	?
COc1cccc(C2=C(C(C)=O)Sc3nncn3N2C(C)=O)c1	-1.8%	?	?	?	-27.1%	.
O=C(/C=C/c1ccc(O)c(O)c1)O[C@@H]1C[C@](O)(C(=O)O)C[C@@H](O)[C@H]1O	-19.6%	-9.3%	-60.2*!	.	-6.6%	.
COc1ccc(NC(=O)c2ccc(Cl)c(S(=O)(=O)N3CCc4ccccc4C3)c2)cn1	20µM*	.	-103.6*	?	.	?
CCc1ccccc1N1CC(c2nc3ccccc3n2CCC2CCCCC2)CC1=O (stereo not drawn)	?	?	-107.7*	?	i	?
COc1ccccc1OC(C)C(=O)N1CC(=O)Nc2ccccc21 (stereo not drawn)	-2.3%	8.2%	-72.2*	-19.8%[46.1 µM]	-1.0%	3.1%[46.1 µM]
O=C1CCC[C@H]2[C@@H](Cc3ccccc3)[C@@H](NS(=O)(=O)c3cc(Cl)cc(Cl)c3)CC[C@]23CCCN13	.	.	27.9	.	.	.
CCc1ccccc1NS(=O)(=O)c1ccc(OC)c2ncccc12	6.8%	-6.1%	?	?	-10.3%	.
Nc1cc(S(=O)(=O)N2CCCCC2)ccc1Oc1ccc(Cl)cc1	?	.	-65.9*	-26.4%	.	?
COCOCCn1cc(CN2CCS(=O)(=O)N(Cc3ccc(-c4ccc(OC)c(OC)c4)cc3)C(C)C2=O)nn1 (stereo not drawn)	-25.8%	-7.8%	-17.2	?	-12.7%	.
CCCCC(=O)NC(c1ccccc1OC)c1ccc2cccnc2c1O (stereo not drawn)	-16.0%	-27.6%	+	.	7.94µM*	.
O=C(Nc1ccc(-c2nc3ccccc3[nH]2)cc1)c1ccco1	.	-6.6%	.	?	3.4%	-22.4%
CCCS(=O)(=O)NC(=O)C1(C)CCCN(C(=O)c2ccco2)C1 (stereo not drawn)	-16.4%	1.2%	12.3	.	21.1%	.
CCOC(=O)c1ccc(N2C(=O)c3[nH]nc(-c4ccc(C)cc4)c3C2c2ccc(O)c(OCC)c2)cc1 (stereo not drawn)	?	-20.0%	-101.3*	?	-16.8%	?
COc1ccccc1C1C=C(c2ccccc2)Nc2nnnn21 (stereo not drawn)	-5.1%	.	?	-27.4%	.	-15.1%
COc1ccc2c(c1)CO[C@H]([C@H](O)CO)[C@H]2C=CC#Cc1ccc(C(C)(C)C)cc1	.	.	.	.	.	-9.0%[14.2 µM]
COc1ccc(NS(=O)(=O)c2ccc(C)c(NC(=O)CN3C(=O)NC4(CCCC4)C3=O)c2)cc1	36.3%	.	-66.3*	.	.	.
Cc1ccc(/C=C2\SC(=S)N(CCC(=O)NNC(=O)c3ccccc3O)C2=O)cc1	-2.3%	14.0%	?	3.0%[46.1 µM]	i	-16.4%[46.1 µM]
CCOC(=O)/C(=C/Nc1ccc(F)c(F)c1)[N+](=O)[O-]	-7.6%	-9.5%	.	19.4%[46.1 µM]	-4.4%	16.4%[46.1 µM]
Cc1ccc2c(c1)N=C(c1ccc(Cl)cc1)CO2	4.6%	?	-102.3*	-42.2%	?	?
Oc1ccc(-c2nc3ccccn3c2Nc2ccc3c(c2)OCCO3)cc1	4.9%	-2.0%	10.2	17.2%[46.1 µM]	-13.6%	?
CC(=NNC(=S)N1CCN(c2ccccn2)CC1)c1ccccn1	-8.8%	-1.9%	-13.8	-9.3%	i	?
SMILES	FMDV antiviral	Vaccinia Venus	HCMV antiviral	Lassa entry inh	VACV mCherry inh	MARV entry inh
COc1ccc(C(=O)Nc2ccccn2)cc1	5.0%	15.5%	33.7	13.4%	10.2%	18.4%[46.1 µM]
CCCCN(CCCC)c1ncnc2nc[nH]c12	?	?	-90.9*	.	-25.9%	.
C=CCOc1cccc(C(=O)/C=C2/C(=O)Nc3ccccc32)c1	28.2µM*	.	-5.6	.	.	.
NC(=Nc1ccccc1)NN=Cc1c[nH]c2ccccc12	?	?	-85.3*	-20.1%	-0.1%	?
CCCCn1c(=O)[nH]c(=O)c2c1nc(CN1C(=O)c3ccccc3S1(=O)=O)n2CCC	?	1.0%	-6.9	17.7%	-6.4%	-3.3%
Cc1csc2c(N3CCN(S(=O)(=O)c4ccc(Cl)cc4)CC3)ncnc12	-27.9%	-9.0%	24.1	2.0%[46.1 µM]	-15.5%	?
COc1cccc(/C=C2\SC(=S)N(CCCC(=O)Nc3cc(C)on3)C2=O)c1	13.8%	-5.0%	47.5	-14.6%[46.1 µM]	-14.6%	-3.0%[46.1 µM]
O=C(COc1ccccc1C(=O)Nc1ccccc1)Nc1ccc2ccccc2c1	.	-19.7%	.	.	-7.4%	.
CCC(CC)c1nnc(NC(=O)c2cccc(S(=O)(=O)N3CCc4ccccc43)c2)s1	.	-10.1%	-39.2	?	-13.1%	-22.4%
CCNC(=O)c1ccc2c(c1)C1C3CCC(C3)C1C(c1ccccc1)N2 (stereo not drawn)	-17.7%	?	-62.6*	?	?	-3.9%
COCCn1c(=O)cnc2cnc(N3CCN(C)CC3)nc21	-10.6%	.	.	.	.	.
CCc1c(C)nc2ncnn2c1N1CCC(C(=O)Nc2ccccc2)CC1	?	-20.0%	-33.6	0.9%	i	-5.6%
Cn1c(-c2ccsc2)cc2c(Nc3ccc(Oc4ccccc4)cc3)nccc21	.	.	-89.3*	.	.	.
O=C1c2[nH]nc(-c3ccc(Br)cc3)c2C(c2cccc(O)c2)N1c1ccc(Cl)cc1 (stereo not drawn)	?	?	-105.1*	?	?	?
CCn1nc(C)c(CNC(=O)c2cc(COc3ccccc3SC)on2)c1C	?	-9.6%	-64.3*	-19.8%[46.1 µM]	-13.4%	26.9%[46.1 µM]
CNS(=O)(=O)/C=C/c1ccccc1	13.5%	-8.4%	-72.0*	19.8%	-12.5%	?
C=CCNC(=O)c1ccc(OC2CCN(S(=O)(=O)N(C)C)CC2)cc1	0.0%	-6.0%	-16.9	16.6%	2.7%	29.3%[14.2 µM]
Oc1ccccc1Nc1nc(NCc2ccco2)c2ccccc2n1	?	.	0.0	.	.	.
O=c1cc(O)c2sc(Nc3ccc(F)c(Cl)c3)nc2[nH]1	15.0%	13.0%	-101.4*	-0.1%	3.8%	-1.0%[46.1 µM]
COc1cc2sc(-c3ccc(S(C)(=O)=O)cc3)c(C#CCO)c2cc1OC	-2.3%	?	6.3	.	-12.0%	.
CCn1nc(-c2ccccc2)c2nc3ccccc3nc21	?	-17.1%	-60.5*	-17.8%	.	5.4%
O=C(NCCN1CCN(Cc2ccccc2)CC1)c1ccc(CS(=O)(=O)c2ccc(Br)cc2)o1	-8.1%	-9.8%	-11.2	-11.2%[46.1 µM]	-18.2%	0.6%[46.1 µM]
CCC1CN(CC(=O)NCc2cc(C)n(C)n2)Cc2cc(OC)ccc2O1 (stereo not drawn)	12.0%	-2.7%	.	.	-11.3%	.

From PubChem
